# Results from paper PMC7862700, “An all-to-all approach to the identification of sequence-specific readers for epigenetic DNA modifications on cytosine”.
# What was measured:
# Experiment in all cases: DAPPL (digital affinity profiling via proximity ligation, sequencing); 10 mM Tris-HCl pH 7.5, 50 mM NaCl, 1 mM DTT, 4% glycerol, room temperature, 30 min; GST-TFs on glutathione beads, 16-mer random dsDNA library, 0.1% formaldehyde crosslink after washing; high values mean tight binding
# Conditions in all cases: protein: recombinant; tags: N-terminal GST; dsDNA, one strand shown
# FLI1 = target: T1, FLI1 (Homo sapiens, UniProt Q01543 1-452)
# T1 sequence: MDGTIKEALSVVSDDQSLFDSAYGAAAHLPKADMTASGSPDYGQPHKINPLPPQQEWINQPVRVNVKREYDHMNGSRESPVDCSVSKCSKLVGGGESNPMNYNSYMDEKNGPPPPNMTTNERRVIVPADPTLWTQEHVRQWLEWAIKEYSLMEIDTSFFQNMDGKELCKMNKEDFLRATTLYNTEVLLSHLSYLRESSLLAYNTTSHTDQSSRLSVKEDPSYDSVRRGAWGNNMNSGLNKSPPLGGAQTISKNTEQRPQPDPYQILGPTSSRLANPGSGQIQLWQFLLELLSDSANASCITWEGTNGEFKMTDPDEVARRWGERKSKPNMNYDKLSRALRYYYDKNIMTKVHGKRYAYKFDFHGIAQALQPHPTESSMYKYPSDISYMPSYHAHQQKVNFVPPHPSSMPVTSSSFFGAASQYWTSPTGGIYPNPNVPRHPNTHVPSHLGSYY
# Procedure, shortened: (§1)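 Yeast served to express human transcription factors as GST fusions, which were then captured on glutathione beads and labelled with DNA barcodes. Pooled with a tag-only sample, they were incubated with 200 nmole of a 16-mer random double-stranded DNA library for 30 min at room temperature in Tris/NaCl/DTT/glycerol buffer, washed, crosslinked with 0.1% formaldehyde, ligated by proximity, amplified by PCR and sequenced. Dividing each hexamer's read frequency for a factor by its frequency for the tag-only sample gives the binding signal.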
# ELK1 = target: T2, ELK1 (Homo sapiens, UniProt P19419 1-428)
# T2 sequence: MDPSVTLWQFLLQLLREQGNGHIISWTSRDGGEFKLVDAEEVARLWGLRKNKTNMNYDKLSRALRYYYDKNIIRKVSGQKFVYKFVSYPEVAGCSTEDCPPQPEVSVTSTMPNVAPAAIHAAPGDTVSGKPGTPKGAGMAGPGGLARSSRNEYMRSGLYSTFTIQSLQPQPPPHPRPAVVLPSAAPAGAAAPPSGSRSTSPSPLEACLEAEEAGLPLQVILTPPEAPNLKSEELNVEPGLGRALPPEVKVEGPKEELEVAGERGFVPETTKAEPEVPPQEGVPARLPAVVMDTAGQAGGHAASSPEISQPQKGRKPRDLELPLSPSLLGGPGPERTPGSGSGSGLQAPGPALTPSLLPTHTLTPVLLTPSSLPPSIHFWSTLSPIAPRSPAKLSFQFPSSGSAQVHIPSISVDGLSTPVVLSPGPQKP
# Procedure, shortened: as §1
# GABPA = target: T3, GABPA (Homo sapiens, UniProt Q06546 1-454)
# T3 sequence: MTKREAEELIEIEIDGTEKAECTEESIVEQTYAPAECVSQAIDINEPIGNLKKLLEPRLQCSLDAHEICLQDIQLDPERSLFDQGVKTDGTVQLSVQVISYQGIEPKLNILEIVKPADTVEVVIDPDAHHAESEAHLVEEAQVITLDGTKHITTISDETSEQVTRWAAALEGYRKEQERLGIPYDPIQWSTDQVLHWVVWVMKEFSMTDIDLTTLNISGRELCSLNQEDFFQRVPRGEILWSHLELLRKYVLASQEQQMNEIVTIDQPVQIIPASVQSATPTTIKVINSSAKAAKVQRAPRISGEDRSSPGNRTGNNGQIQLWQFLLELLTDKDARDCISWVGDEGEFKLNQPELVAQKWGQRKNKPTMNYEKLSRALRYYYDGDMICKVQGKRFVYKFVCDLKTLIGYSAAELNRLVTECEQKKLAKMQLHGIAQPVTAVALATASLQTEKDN
# Procedure, shortened: as §1
# ERG = target: T4, ERG (Homo sapiens, UniProt P11308 1-479)
# T4 sequence: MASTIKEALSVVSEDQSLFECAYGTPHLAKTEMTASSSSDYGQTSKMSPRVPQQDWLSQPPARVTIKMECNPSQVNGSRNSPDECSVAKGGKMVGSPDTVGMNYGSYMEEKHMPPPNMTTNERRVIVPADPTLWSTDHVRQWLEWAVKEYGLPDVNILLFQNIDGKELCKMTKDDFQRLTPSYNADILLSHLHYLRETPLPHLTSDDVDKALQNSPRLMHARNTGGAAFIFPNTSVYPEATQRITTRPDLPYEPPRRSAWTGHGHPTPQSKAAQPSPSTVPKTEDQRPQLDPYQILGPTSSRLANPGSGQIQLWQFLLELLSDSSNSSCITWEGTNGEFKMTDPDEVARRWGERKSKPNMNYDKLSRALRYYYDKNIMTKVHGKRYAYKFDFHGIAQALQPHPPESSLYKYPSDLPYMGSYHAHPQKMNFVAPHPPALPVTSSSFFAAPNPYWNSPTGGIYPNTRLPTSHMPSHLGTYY
# Procedure, shortened: as §1
# ELF1 = ELF1 (Homo sapiens, UniProt P32519 1-619)
# ELF1, sequence (P32519 whole entry): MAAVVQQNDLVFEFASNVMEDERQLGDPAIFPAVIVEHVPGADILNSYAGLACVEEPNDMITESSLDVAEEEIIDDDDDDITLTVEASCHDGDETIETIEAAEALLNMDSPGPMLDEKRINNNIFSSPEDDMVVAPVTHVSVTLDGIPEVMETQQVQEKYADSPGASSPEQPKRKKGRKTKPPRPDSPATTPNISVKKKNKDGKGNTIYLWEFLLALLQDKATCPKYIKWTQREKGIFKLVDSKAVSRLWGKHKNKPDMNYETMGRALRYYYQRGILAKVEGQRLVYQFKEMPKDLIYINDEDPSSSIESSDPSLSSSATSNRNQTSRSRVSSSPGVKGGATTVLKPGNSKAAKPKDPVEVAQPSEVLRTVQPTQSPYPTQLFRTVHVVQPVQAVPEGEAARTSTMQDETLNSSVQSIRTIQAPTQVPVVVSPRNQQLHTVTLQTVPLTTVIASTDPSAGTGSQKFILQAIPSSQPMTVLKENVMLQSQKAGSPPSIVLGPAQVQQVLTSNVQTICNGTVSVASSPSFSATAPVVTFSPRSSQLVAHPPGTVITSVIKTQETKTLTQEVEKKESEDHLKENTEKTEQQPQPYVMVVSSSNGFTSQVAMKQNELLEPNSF
# Procedure, shortened: as §1
# EHF = target: T5, EHF (Homo sapiens, UniProt Q9NZC4 1-300)
# T5 sequence: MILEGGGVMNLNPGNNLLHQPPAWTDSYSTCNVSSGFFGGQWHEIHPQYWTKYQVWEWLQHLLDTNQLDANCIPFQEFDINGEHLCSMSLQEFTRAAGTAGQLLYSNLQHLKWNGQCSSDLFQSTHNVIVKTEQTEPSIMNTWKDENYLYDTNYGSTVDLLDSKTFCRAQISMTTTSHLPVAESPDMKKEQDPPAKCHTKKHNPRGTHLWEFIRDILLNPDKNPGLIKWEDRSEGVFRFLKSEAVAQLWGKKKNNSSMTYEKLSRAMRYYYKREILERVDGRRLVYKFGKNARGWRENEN
# Procedure, shortened: as §1
# SPI1 = SPI1 (Homo sapiens, UniProt P17947 1-270)
# Procedure, shortened: as §1
# SPIB = SPIB (Homo sapiens, UniProt Q01892 1-262)
# SPIB, sequence (Q01892 whole entry): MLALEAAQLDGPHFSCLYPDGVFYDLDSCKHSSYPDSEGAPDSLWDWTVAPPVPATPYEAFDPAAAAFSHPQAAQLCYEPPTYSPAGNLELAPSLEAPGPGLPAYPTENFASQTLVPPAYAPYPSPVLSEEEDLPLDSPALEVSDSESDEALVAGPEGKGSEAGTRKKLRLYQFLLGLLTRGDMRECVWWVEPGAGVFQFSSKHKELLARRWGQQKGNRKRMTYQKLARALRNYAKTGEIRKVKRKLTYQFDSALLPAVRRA
# Procedure, shortened: as §1
# ELK3 = target: T6, ELK3 (Homo sapiens, UniProt P41970 1-407)
# T6 sequence: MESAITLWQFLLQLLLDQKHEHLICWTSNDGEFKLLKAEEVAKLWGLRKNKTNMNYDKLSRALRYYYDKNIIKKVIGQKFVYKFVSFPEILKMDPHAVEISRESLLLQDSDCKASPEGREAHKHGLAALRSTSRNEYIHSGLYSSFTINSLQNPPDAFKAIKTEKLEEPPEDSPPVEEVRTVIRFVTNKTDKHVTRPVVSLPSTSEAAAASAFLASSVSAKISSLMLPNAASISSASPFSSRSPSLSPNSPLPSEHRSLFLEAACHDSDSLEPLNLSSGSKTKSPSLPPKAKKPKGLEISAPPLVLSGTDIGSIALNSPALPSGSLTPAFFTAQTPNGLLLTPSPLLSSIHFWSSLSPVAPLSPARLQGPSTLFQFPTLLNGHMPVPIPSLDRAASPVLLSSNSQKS
# Procedure, shortened: as §1
# FEV = target: T7, FEV (Homo sapiens, UniProt Q99581 1-238)
# T7 sequence: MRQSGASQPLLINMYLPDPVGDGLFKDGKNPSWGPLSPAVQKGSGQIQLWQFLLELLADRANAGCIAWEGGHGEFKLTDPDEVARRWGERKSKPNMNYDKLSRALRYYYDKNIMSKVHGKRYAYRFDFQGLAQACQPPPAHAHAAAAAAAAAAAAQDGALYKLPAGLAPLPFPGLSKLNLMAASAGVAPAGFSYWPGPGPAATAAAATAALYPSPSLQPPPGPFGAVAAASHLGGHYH
# Procedure, shortened: as §1
# ETV5 = ETV5 (Homo sapiens, UniProt P41161 1-510)
# ETV5, sequence (P41161 whole entry): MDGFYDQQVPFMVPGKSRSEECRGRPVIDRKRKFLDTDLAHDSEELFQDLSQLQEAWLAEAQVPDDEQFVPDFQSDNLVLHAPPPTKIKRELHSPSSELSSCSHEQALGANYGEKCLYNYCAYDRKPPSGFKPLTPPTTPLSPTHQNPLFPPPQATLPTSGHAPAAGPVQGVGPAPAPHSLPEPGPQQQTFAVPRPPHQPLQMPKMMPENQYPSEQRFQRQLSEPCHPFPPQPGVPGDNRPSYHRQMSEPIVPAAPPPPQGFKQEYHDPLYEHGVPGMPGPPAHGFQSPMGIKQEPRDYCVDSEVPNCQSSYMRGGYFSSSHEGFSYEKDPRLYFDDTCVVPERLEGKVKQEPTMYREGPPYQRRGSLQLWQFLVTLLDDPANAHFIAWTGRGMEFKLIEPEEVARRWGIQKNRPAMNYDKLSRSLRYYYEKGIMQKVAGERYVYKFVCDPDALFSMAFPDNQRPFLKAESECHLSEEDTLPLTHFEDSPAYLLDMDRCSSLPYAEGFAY
# Procedure, shortened: as §1
# SPIC = target: T8, SPIC (Homo sapiens, UniProt Q8N5J4 1-248)
# T8 sequence: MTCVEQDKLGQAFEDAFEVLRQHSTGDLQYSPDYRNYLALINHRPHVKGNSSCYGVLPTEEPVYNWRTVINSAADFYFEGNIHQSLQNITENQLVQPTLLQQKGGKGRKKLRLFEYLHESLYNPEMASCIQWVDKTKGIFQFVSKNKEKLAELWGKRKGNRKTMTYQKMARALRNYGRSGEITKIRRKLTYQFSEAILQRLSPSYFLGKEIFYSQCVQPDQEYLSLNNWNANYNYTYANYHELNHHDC
# Procedure, shortened: as §1
# ELF4 = ELF4 (Homo sapiens, UniProt Q99607 1-663)
# ELF4, sequence (Q99607 whole entry): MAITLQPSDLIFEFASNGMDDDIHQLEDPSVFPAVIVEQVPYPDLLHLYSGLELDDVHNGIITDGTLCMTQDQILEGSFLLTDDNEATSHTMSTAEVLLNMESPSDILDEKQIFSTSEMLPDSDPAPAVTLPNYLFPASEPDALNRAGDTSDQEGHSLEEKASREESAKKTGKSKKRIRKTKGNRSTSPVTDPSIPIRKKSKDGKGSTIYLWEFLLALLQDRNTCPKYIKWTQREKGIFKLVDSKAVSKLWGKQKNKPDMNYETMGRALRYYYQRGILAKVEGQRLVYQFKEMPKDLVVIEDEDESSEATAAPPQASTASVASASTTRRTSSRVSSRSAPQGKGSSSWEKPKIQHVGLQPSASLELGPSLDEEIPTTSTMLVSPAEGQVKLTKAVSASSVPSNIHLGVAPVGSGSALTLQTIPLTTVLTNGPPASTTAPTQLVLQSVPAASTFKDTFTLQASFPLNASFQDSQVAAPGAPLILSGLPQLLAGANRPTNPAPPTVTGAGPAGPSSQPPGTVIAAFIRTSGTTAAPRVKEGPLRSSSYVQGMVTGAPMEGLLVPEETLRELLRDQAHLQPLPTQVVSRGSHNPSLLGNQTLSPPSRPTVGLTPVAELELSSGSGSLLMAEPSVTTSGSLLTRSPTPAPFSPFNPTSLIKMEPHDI
# Procedure, shortened: as §1
# ELK4 = target: T9, ELK4 (Homo sapiens, UniProt P28324-2 1-405)
# T9 sequence: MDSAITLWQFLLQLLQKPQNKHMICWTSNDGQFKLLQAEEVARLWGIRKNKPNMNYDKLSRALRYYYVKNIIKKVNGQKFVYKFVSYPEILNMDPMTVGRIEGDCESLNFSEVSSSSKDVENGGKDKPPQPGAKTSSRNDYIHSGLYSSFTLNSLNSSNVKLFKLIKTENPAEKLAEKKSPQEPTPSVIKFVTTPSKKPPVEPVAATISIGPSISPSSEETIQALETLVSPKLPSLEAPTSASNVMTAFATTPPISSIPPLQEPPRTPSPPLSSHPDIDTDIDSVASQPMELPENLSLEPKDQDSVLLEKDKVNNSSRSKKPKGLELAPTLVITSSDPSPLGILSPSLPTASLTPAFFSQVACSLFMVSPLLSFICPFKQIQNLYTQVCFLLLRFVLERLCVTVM
# Procedure, shortened: as §1
# ETV2 = target: T10, ETV2 (Homo sapiens, UniProt O00321 1-342)
# T10 sequence: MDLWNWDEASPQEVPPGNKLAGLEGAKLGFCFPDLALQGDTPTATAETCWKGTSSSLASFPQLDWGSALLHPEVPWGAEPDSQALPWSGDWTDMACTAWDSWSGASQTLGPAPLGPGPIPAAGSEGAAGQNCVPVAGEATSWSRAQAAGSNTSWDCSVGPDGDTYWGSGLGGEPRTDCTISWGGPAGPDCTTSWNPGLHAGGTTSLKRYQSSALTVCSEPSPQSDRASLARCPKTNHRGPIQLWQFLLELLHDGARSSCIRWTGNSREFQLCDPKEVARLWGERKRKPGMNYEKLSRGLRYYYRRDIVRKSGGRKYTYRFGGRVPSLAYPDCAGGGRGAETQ
# Procedure, shortened: as §1
# ELF3 = target: T11, ELF3 (Homo sapiens, UniProt P78545 1-371)
# T11 sequence: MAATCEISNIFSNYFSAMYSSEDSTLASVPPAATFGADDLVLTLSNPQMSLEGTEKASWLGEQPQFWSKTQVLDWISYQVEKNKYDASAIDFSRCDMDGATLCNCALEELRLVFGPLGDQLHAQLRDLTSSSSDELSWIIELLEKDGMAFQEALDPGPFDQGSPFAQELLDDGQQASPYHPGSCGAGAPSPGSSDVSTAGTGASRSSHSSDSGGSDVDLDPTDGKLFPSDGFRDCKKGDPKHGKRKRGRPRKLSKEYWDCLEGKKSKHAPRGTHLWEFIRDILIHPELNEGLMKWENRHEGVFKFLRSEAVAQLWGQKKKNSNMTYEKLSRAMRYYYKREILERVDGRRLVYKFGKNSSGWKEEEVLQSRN
# Procedure, shortened: as §1
# ETV1 = ETV1 (Homo sapiens, UniProt P50549 1-477)
# ETV1, sequence (P50549 whole entry): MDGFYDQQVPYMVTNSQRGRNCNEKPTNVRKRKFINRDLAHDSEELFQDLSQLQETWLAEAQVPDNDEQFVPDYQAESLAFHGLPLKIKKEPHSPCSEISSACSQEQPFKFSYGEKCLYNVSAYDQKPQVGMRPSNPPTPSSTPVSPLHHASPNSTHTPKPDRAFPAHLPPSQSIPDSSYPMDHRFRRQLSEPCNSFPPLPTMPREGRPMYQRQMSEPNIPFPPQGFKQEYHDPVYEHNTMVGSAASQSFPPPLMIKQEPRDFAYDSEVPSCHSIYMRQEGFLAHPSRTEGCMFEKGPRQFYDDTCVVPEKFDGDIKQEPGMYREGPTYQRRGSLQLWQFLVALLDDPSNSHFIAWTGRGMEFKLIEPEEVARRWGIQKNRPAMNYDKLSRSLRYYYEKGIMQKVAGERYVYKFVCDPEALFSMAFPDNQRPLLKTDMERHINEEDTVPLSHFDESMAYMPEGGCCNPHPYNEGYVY
# Procedure, shortened: as §1
sequence,measurement,setting,value
TGACAC,binding signal,FLI1,"1.13 fold enrichment (6-mer frequency, TF over GST control)"
same,binding signal,ELK1,"1.27 fold enrichment (6-mer frequency, TF over GST control)"
same,binding signal,GABPA,"1.07 fold enrichment (6-mer frequency, TF over GST control)"
same,binding signal,ERG,"1.2 fold enrichment (6-mer frequency, TF over GST control)"
same,binding signal,ELF1,"1.17 fold enrichment (6-mer frequency, TF over GST control)"
same,binding signal,EHF,"1.15 fold enrichment (6-mer frequency, TF over GST control)"
same,binding signal,SPI1,"1.13 fold enrichment (6-mer frequency, TF over GST control)"
same,binding signal,SPIB,"1.11 fold enrichment (6-mer frequency, TF over GST control)"
same,binding signal,ELK3,"1.22 fold enrichment (6-mer frequency, TF over GST control)"
same,binding signal,FEV,"1.11 fold enrichment (6-mer frequency, TF over GST control)"
same,binding signal,ETV5,"1.11 fold enrichment (6-mer frequency, TF over GST control)"
same,binding signal,SPIC,"1.07 fold enrichment (6-mer frequency, TF over GST control)"
same,binding signal,ELF4,"1.1 fold enrichment (6-mer frequency, TF over GST control)"
same,binding signal,ELK4,"1.18 fold enrichment (6-mer frequency, TF over GST control)"
same,binding signal,ETV2,"1.15 fold enrichment (6-mer frequency, TF over GST control)"
same,binding signal,ELF3,"1.14 fold enrichment (6-mer frequency, TF over GST control)"
same,binding signal,ETV1,"1.1 fold enrichment (6-mer frequency, TF over GST control)"
